Assay results: paper PMC4336329 (PLoS ONE, 2015)
Among all 310,000 compounds or so, about 14,000 (4.5%) showed an effect of 50% or more. The effect is printed as a negative number. Only a selection was taken, and strong results are over-represented in it overall.

What follows are compounds tested against human ether-à-go-go-related gene (hERG) potassium channel (human, UniProt Q12809) (assay: primary screen, population patch clamp on CHO cells stably expressing hERG; higher = less effect of the substance).
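Note: peak tail current of the secondary pulse compared with the same well before compound.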

Sequence of human ether-à-go-go-related gene (hERG) potassium channel (Q12809 whole entry, looked up): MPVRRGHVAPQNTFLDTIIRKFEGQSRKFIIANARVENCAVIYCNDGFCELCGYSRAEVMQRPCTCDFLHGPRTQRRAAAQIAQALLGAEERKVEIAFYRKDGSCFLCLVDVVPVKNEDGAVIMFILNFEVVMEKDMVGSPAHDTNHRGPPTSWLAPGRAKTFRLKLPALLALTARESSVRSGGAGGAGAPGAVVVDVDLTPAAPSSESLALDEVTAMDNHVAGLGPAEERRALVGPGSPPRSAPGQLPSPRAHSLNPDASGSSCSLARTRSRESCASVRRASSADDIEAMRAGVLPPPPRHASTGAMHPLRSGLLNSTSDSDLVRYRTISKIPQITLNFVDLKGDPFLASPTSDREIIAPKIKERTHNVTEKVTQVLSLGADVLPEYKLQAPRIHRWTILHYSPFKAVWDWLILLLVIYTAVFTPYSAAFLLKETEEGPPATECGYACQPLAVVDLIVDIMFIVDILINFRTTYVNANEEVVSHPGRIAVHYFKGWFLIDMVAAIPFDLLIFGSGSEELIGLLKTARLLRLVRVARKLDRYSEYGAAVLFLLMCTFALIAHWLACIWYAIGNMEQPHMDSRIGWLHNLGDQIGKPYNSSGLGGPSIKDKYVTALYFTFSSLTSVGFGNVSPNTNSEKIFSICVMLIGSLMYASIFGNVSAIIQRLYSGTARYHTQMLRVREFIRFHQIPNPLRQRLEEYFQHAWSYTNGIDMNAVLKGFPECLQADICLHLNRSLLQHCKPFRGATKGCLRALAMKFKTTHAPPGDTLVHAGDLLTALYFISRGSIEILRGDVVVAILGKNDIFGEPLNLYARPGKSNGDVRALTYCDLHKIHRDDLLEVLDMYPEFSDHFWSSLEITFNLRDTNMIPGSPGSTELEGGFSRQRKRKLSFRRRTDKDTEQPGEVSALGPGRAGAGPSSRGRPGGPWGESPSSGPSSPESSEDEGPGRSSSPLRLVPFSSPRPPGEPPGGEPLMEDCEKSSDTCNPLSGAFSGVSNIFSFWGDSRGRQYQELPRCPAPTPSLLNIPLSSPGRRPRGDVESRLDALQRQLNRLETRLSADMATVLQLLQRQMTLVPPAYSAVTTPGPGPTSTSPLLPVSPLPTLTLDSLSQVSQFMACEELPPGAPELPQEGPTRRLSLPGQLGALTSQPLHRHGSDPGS

SMILES | hERG current change (%, negative = inhibition) at 10uM
CCCCCCn1c(SCC(=O)OC)nc2c1c(=O)[nH]c(=O)n2C | -70.1%
Br.O=C1SC(SC(=Nc2ccccc2)Nc2ccccc2)C(=O)N1c1ccccc1 (stereo not drawn) | 11.1%
CN(CCO)c1ncnc2c1sc1nc(N3CCOCC3)c3c(c12)CCC3 | -55.2%
O=C(NC1CCCN(c2ccc(C(F)(F)F)cn2)C1)c1cc(Cl)ccc1F (stereo not drawn) | 5.34%
O=C(Nc1ccc(S(=O)(=O)Nc2ccccn2)cc1)c1ccc(Cl)cc1Cl | 2.92%
O=[N+]([O-])CC(c1ccccc1)c1c[nH]c2ccccc12 (stereo not drawn) | 10.6%
O=C(CSc1nc2cc(Cl)ccc2s1)NCc1ccc2c(c1)OCO2 | 0.137%
Cc1ccc(C(C)C)c(OCC(=O)N2CCN(Cc3nc4cc([N+](=O)[O-])ccc4n3C)CC2)c1 | -65.8%
O=c1[nH]c2cccnc2n1Cc1ccccc1 | 7.67%
COCC1CCN(Cc2cn[nH]c2-c2cc3ccccc3o2)C1 (stereo not drawn) | -33.7%
COC(=O)C(NS(=O)(=O)c1ccc(NC(C)=O)cc1)C(C)C (stereo not drawn) | -0.58%
COc1ccc([N+](=O)[O-])cc1N(CC(O)CN1CCCCC1)S(=O)(=O)c1ccc(C)cc1 (stereo not drawn) | -42.7%
CCSC(=S)c1c(C)[nH]n(-c2ccccc2)c1=O | 12.9%
c1ccc(CCC2CCCCN2Cc2cn[nH]c2-c2cc3ccccc3o2)nc1 (stereo not drawn) | -74.9%
Cc1ccc2c(c1)C1CN(C)CCC1N2S(=O)(=O)c1cccc(F)c1 (stereo not drawn) | -11.5%
Cc1onc(-c2c(F)cccc2Cl)c1C(=O)N(C)C1CCCCC1 | 2.65%
COc1ccc(CN2CCN(CCCCOc3ccc(Cl)cc3)CC2)c(OC)c1OC.O=C(O)C(=O)O | -74.4%
CCn1c(C(=O)N2CCc3ccccc3C2)cc2sccc21 | -3.24%
CCCCN(CCCC)CCCNC(=O)C12CN(Cc3ccccc3)CC1C(c1cccc([N+](=O)[O-])c1)=NO2 (stereo not drawn) | -80.6%

SMILES | hERG current change (%, negative = inhibition) at 10uM
CC(C)Cc1nc2oc3c(NCC4CCCO4)ncnc3c2c2c1CCC2 (stereo not drawn) | -35.8%
CCOC(=O)c1ccc(NC(=O)c2nn(CC)cc2Br)cc1 | 5.3%
COC(=O)CN1C(=S)N(C)C(=O)/C1=C/c1cccs1 | 5.21%
CCN(CC)Cc1cc(C(C)=O)ccc1OCC(C)C | -31.5%
CCOC(=O)c1[nH]c2ccccc2c1NC(=O)CN(C)C | 7.08%
Cc1c(Cc2ccccc2)c(=O)oc2cc(OCC(=O)NCC(O)c3ccccc3)ccc12 (stereo not drawn) | 28.7%
COCc1cccc(C2=CC(=O)C[C@H](c3ccc(OC)cc3)C2)c1 | -20.7%
CC(C)NS(=O)(=O)c1ccc(NC(=O)NC2CCCCC2)cc1 | 1.79%
O=C(NCCN1CCOCC1)c1ccc(NS(=O)(=O)c2cccc([N+](=O)[O-])c2)cc1 | 10.6%
NC(=O)c1ccsc1NC(=O)COC(=O)C1CCCN1C(=O)c1cccs1 (stereo not drawn) | -63%
COc1cc(CN2CCN(C(=O)CC(C)C)CC2)cc(OC)c1O.O=C(O)C(=O)O | -0.00662%
CC(OC(=O)c1ccc(Cl)c(S(=O)(=O)N2CCOCC2)c1)C(=O)NC1CCCCC1C (stereo not drawn) | -35.9%
CCOC(=O)c1c(C)oc(/N=C/c2ccccc2O)c1C#N | 7.61%
CCN(CC)C(=O)CSc1nc2c(sc(=S)n2-c2ccccc2)c(=O)n1Cc1ccco1 | -78.7%
CCCCN(CC)Cc1ccc(CNC(=O)Nc2ccc(F)cc2)o1 | -32.1%
CC(C)N(Cc1nc(-c2ccc(Cl)cc2)no1)C(=O)CCC1CCCC1 | -7.81%
Cc1[nH][nH]c(=O)c1C(c1cc(Br)ccc1O)c1c(C)[nH][nH]c1=O | 12%
O=C(c1cc(COc2ccc(F)cc2Cl)on1)N1CCCCC1c1cccnc1 (stereo not drawn) | -41.8%
Cc1nc(N2CCN(c3ccccn3)CC2)c2c(C)c(C(=O)Nc3ccc(F)cc3Cl)sc2n1 | -41.6%

SMILES | hERG current change (%, negative = inhibition) at 10uM
O=C(NCCCN1CCOCC1)c1ccc(-n2nc(C(F)(F)F)cc2-c2cccs2)cc1 | -80.4%
CC(CCc1ccccc1)NC(=O)CNC(=O)COc1ccccc1 (stereo not drawn) | -0.873%
CCOC(=O)c1[nH]c2ccccc2c1NC(C)=O | -3.18%
C[C@@H](CO)NC(=O)c1ccc2c3n(nc2c1)-c1ccc(Cl)cc1CO3 | -1.96%
O=C(COC(=O)Cc1ccccc1[N+](=O)[O-])NCc1ccc(Cl)cc1 | -11%
N#Cc1nc(COc2ccccc2)oc1N1CCOCC1 | -19.6%
CCOc1ccccc1NC(=O)[C@@H](NC(=O)c1ccccc1F)C(C)C | -6.35%
COc1ccc(-c2cn[nH]c2-c2ccc(OCC(=O)NN)cc2O)cc1OC | 18.3%
CC(C)CC(COCc1ccc(C(F)(F)F)cc1)N1CCN(C(=O)c2ccc(C(F)(F)F)cc2)CCC1=O (stereo not drawn) | -16.7%
Cc1ccc(S(=O)(=O)Oc2cccc(/C=N/n3cnnc3)c2)cc1 | -49%
c1ccc(CSc2nnc(-c3ccco3)n2Cc2ccco2)cc1 | -34.6%
CC(=O)C1=C(C)Nc2ncnn2C1c1ccc(Cl)cc1Cl (stereo not drawn) | 2.23%
CCOC(=O)N1CCc2c(sc3nc(SC(C)C)n(N)c(=O)c23)C1 | -20.9%
C/C(=N/NC(=O)c1ccc(Br)o1)C(C)C | -1.43%
CN(C)CC/C=C1\c2cc(F)ccc2CSc2ccccc21.O=C(O)/C=C\C(=O)O | -35.4%
FC(F)Oc1ccc(NC(=S)NCc2cccnc2)cc1 | -2.69%
Cc1ccc(C(C(=O)NC2CCCCC2)N(C(=O)c2csnn2)C2CC2)o1 (stereo not drawn) | -57.6%
O=C(CSc1nc2ccccc2c(=O)n1CCCN1CCOCC1)Nc1cccc(S(=O)(=O)N2CCCCCC2)c1 | -72.2%
Cc1cccn2c(=O)c3cc(C(=O)NC4CCCCC4)c(=N)n(CCN4CCOCC4)c3nc12 | -87%
